Data on 40 molecules can be found in PubChem BioAssay (EPA / NIEHS).

Calls of active or inactive are those of the source. How the source made its calls: active means hit-call score of the fitted dose curve at least 0.9, where 1 is the maximum; inactive means score below 0.9.

This assay is described as follows: ATG_TAL_CIS: Attagene CIS-FACTORIAL HepG2 Assay for human TAL Basal Promoter (AID 2282966). Particulars: HepG2 Attagene cis-factorial TAL promoter reporter; actives raise or lower the signal. On the procedure: ATG_CIS is a cell-based, multiplexed-readout assay that uses HepG2, a human liver cell line, with measurements taken at 24 hours after chemical dosing in a 24-well plate.ATG_TAL_CIS is one of 52 assay component(s) measured or calculated from the ATG_CIS assay. It is designed to make measurements of mRNA induction, a form of inducible reporter, as detected with fluorescence intensity signals by Reverse transcription polymerase chain reaction (RT-PCR) and Capillary electrophoresis technology.Data from the assay component ATG_TAL_CIS was analyzed into 1 assay endpoint. This assay endpoint, ATG_TAL_CIS, was analyzed with bidirectional fitting relative to DMSO as the negative control and baseline of activity. Using a type of inducible reporter, measures of mRNA for gain or loss-of-signal activity can be used to understand the background control at the transcription factor-level as they relate to the gene . Furthermore, this assay endpoint can be referred to as a secondary readout, because this assay has produced multiple assay endpoints where this one serves a background control function. To generalize the intended target to other relatable targets, this assay endpoint is annotated to the background measurement intended target family, where the subfamily is internal marker.
Human liver HepG2 cells are transiently transfected with multiple reporter transcription units (MRTUs) in 6-well plates using FuGene 6 reagent (Roche; 3 ml FuGene/1 mg DNA). The MRTU constructs are regulated by a cis-regulating element (promoter). […] A major difference between the CIS and TRANS system is that in CIS activities of endogenous TFs are measured, whereas the TRANS assay evaluates changes in activities of exogenous, chimeric NR-Gal4 proteins. […] At the end of 24 hour incubation, total RNA was isolated using TriZol reagent (Invitrogen). The isolated RNA is then reverse-transcribed using oligo(dT) primer and Mo-MLV reverse transcriptase (Invitrogen) with DNAse I (Ambion) treatment for 30 min. The one-tenth of the produced cDNA was amplified by PCR using Taq DNA polymerase (Invitrogen) and two reporter sequence-specific primers. The PCR products were fluorescently labeled by primer extension with 6-arboxyfluorescein (6-FAM) 5'-labeled reporter sequence-specific primer (2 min at 95 C, 20 s at 68 C and 10 min at 72 C) and these products were digested with 5U of HpaI (New England Biolabs) for 2h at 37 C. The fragments were purified using Qiaquick PCR columns (Qiagen), analyzed on an ABI 3130xL genetic analyzer (Applied Biosystems) with peak positions identified by using a set of X-rhodamine (ROX)-labeled MapMarker1000 molecular weight standards (BioVentures). The raw capillary electrophoresis data was processed using Attagraph software (Attagene).
Take `O=CN1CCOCC1`: the molecule was classed as inactive.

For the molecule `CCC(=O)O[C@@H]1C[C@H]2CC[C@]1(C)C2(C)C`, the molecule was called inactive.

Consider `C=CCCCCCCCCCC`, for which the molecule was classed as inactive.

For `O=c1[nH]c(=O)c2cn[nH]c2[nH]1`, the result was inactive.

Take `Clc1cc(Cl)c(-c2c(Cl)c(Cl)cc(Cl)c2Cl)cc1Cl`: the outcome was inactive.

As to `CCCCC1(COC(=O)CCC(=O)O)C(=O)N(c2ccccc2)N(c2ccccc2)C1=O`, the molecule was called inactive.

In the case of `C=C(C)[C@@H]1CC=C(C)C(=O)C1`, the outcome was inactive.

On to `NCc1ccco1`, for which the outcome was inactive.

Regarding `O=C(Nc1ccc([N+](=O)[O-])cc1)Nc1ccc([N+](=O)[O-])cc1` (tested in a mixture with another compound), the result was inactive.

Regarding `COC(=O)c1ccc(C)cc1C1=NC(C)(C(C)C)C(=O)N1` (stereo not given) (tested in a mixture with another compound), the result was inactive.

`Nc1ccc2cc(S(=O)(=O)O)cc(O)c2c1N=Nc1ccccc1C(F)(F)F`: the result was inactive.

Take `COc1cc([C@@H]2c3cc4c(cc3[C@@H](O[C@@H]3O[C@@H]5CO[C@@H](C)O[C@H]5[C@H](O)[C@H]3O)[C@H]3COC(=O)[C@H]23)OCO4)cc(OC)c1O`: the result was inactive.

On to `CC1=C(Br)C(=O)C(Br)=C/C1=C(/c1ccccc1S(=O)(=O)O)c1cc(Br)c(O)c(Br)c1C`, for which the call was inactive.

As to `CC1(C)COCN1`, the molecule was classed as inactive.

`CC(=O)O[C@@H]1C[C@@H]2CC[C@@]1(C)C2(C)C`: the result was inactive.

`OCCCCC(O)CO` (stereo not given): the molecule was called inactive.

Regarding `CC(C)CCCCCCc1ccc(OCCOCCO)cc1`, the call was inactive.

On to `CCNCCO`, for which the molecule was classed as inactive.

For the molecule `C=CC(C)(O)CCC=C(C)C` (stereo not given), the molecule was classed as inactive.

As for `CCC(C)c1cc([N+](=O)[O-])cc([N+](=O)[O-])c1OC(=O)OC(C)C` (stereo not given), the call was inactive.

`CCCCCCCC(=O)OCC(O)CO` (stereo not given): the call was inactive.

As for `CCc1cc(C(C)(C)C)c(O)c(C(C)(C)C)c1`, the outcome was inactive.

For `CC(C)(C)CC(C)(C)c1ccc(OCCOCC[N+](C)(C)Cc2ccccc2)cc1`, the molecule was called inactive.

`FC(F)(F)COCC(F)(F)F`: the call was inactive.

Turning to `OCCc1ccccc1`, the molecule was classed as inactive.

Turning to `COC(=O)c1ccc([N+](=O)[O-])cc1`, the result was inactive.

For the molecule `C[Si](C)(C)O[Si](C)(C)C`, the molecule was called inactive.

In the case of `O=C(O)CCCCCCCCC(=O)O`, the molecule was classed as inactive.

Turning to `CCCSc1ccc2nc(NC(=O)OC)[nH]c2c1`, the call was inactive.

For the molecule `C=C(C)C(=O)OCC(CC)(COC(=O)C(=C)C)COC(=O)C(=C)C`, the molecule was called inactive.

With `CC/C=C\CCOC(=O)CC`, the molecule was called inactive.

On to `CC[N+](C)(CC)CC`, for which the call was inactive.

As to `NCCNc1cccc2ccccc12`, the molecule was called inactive.

Take `O=C(O)c1cc(C(=O)O)cc([N+](=O)[O-])c1`: the call was inactive.

Turning to `CC(=O)c1c(C)c([N+](=O)[O-])c(C(C)(C)C)c([N+](=O)[O-])c1C`, the outcome was inactive.

Regarding `Cc1ccc(-c2ccccc2)cc1`, the molecule was classed as inactive.

`CCCCN(CCCC)C(=O)N(CCCC)CCCC`: the AC50 is 50.2 µM (active).

As to `CN(C)c1cccc(O)c1`, the molecule was called inactive.

In the case of `CCCCCC(=O)CC`, the call was inactive.

Take `COC(=O)c1cccnc1`: the call was inactive.
